BoNT-A LC inh2: BoNT/A light chain protease inhibitors, primary screen, biochemical, flow cytometry, MLPCN library; multiplex microsphere protease substrate cleavage; AID 588499, 2011; Botulinum neurotoxin type A light chain protease (Clostridium botulinum A str. ATCC 3502); 360,000 tested, 0.17% active; inhibition, % at 10 µM; further: plate controls were buffer without enzyme for full effect and enzyme alone for no effect
BJeLR viability: MLPCN primary cell-based screen for lethality selective to Ras in HRASV12 cells | BJeLR (HRASV12) viability, CellTiter-Glo ATP luminescence, 48 h | 300,000 tested, 0.17% active | inhibition, % (concentration not given with the values); in the data active means inhibition above about 50%; inconclusive means no clear call, values can overlap the other calls
BoNT-F LC inh: BoNT/F light chain protease inhibitors, primary screen, biochemical, flow cytometry, MLPCN library | Botulinum neurotoxin type F light chain protease (Clostridium botulinum) | Multiplex microsphere protease cleavage assay | inhibition, % at 10 µM | 360,000 tested, 0.22% active; in the data active means inhibition above about 35%, passing the limit was not always enough; inconclusive means no clear call, values can overlap the other calls; further: plate controls were buffer without enzyme for full effect and enzyme alone for no effect
Anthrax LF prot: Bacillus anthracis LF protease inhibitors, primary screen, biochemical, multiplex microsphere, MLPCN library; 360,000 tested, 0.12% active; multiplex microsphere protease cleavage assay; inhibition, % at 10 µM; further: plate controls were buffer without enzyme for full effect and enzyme alone for no effect
Target sequence (P15917 whole entry, looked up): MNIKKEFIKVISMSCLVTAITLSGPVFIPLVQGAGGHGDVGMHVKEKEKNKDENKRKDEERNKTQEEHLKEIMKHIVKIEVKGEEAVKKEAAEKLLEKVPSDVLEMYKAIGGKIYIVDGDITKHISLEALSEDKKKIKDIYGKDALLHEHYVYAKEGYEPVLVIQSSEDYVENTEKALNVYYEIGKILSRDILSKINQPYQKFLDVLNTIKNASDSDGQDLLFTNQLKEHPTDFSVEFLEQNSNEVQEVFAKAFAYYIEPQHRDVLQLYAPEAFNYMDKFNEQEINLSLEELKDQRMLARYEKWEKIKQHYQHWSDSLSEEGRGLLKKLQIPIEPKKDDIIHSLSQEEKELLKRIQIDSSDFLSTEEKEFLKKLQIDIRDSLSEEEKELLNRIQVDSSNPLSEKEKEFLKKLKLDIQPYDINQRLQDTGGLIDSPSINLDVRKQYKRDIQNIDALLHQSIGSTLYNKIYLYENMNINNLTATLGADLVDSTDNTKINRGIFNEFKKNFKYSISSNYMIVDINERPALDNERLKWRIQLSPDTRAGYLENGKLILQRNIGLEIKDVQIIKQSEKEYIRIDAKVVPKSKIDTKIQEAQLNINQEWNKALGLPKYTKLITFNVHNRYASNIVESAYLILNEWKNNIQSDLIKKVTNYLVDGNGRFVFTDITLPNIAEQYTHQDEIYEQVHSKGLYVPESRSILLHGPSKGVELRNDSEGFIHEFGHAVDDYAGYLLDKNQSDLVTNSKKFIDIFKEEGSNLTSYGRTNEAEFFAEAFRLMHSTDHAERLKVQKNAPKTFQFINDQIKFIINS
Autofluor counter: flagged as autofluorescent in microsphere protease counterscreen | compound autofluorescence counterscreen, microsphere flow cytometry; hits give high values | fluorescence intensity (concentration not given with the values) | 360,000 tested, 3.1% active; in the data active means fluorescence intensity above about 16000; inconclusive means no clear call, values can overlap the other calls
Starred values were filed as active, the others as inactive; ? = inconclusive; . = not tested or not shown. Hits are enriched below; roughly 3.5% of the tested compounds scored in any of these assays. Unless noted, no stated cut-off is given here; in the data, active means inhibition above about 30%; inconclusive means no clear call, values can overlap the other calls; inactive means below that.

SMILES	BoNT-A LC inh2	BJeLR viability	BoNT-F LC inh	Anthrax LF prot	Autofluor counter
CCN(CC)S(=O)(=O)c1cc(C(=O)OC)ccc1Cl	-1	-2	-4	-4	20925*
O=C1CCc2ccc(NS(=O)(=O)c3ccc(F)cc3)cc2N1	0	-1	5	2	2357
CC(C)NC(=O)c1cc(-n2cnnc2)ccc1Cl	2	6	6	1	20045*
COc1cc(/C=N/NC(=O)c2ccc(Cl)c(S(N)(=O)=O)c2)ccc1OCC(N)=O	1	22	3	-11	3693
COc1ccc(NC(=O)N2CCN(C(=O)Nc3ccc(OC)cc3)CC2)cc1	0	-4	-2	-5	3399
COc1ccc(-n2cc3c(-c4cccc(Br)c4)nnc(C)c3n2)cc1	8	-5	31	17	48432*
O=CNc1c(Cl)cc2c(c1Cl)Cc1cc([N+](=O)[O-])ccc1-2	1	.	2	1	3382
CCCOc1ccc(CSc2nc3ccccc3[nH]2)cc1	?	11	3	-5	22003*
O=[N+]([O-])c1ccc(N=Nc2ncc[nH]2)cc1	-2	74*	-8	-5	3083
CC(C)CC(=O)N(Cc1ccc(F)cc1)C1CCS(=O)(=O)C1 (stereo unspecified)	-1	1	-5	0	2313
Clc1ccc(Nc2ncn[nH]2)cc1	0	3	-2	1	23107*
CN(C)C(=O)N1CCC(C(=O)NCc2ccccc2)CC1	1	0	4	0	6437
COc1ccccc1N=c1scc(-c2ccc3c(c2)NC(=O)CO3)n1CC1CCCO1 (stereo unspecified)	-1	-5	-12	-1	3192
CCCCOc1ccc(S(=O)(=O)NC(=O)C2(C)CCN2C(=O)Cc2cccs2)cc1 (stereo unspecified)	0	.	0	-8	2968
CC(=O)NC1(C(F)(F)F)N=C(c2ccccc2)NC1=O (stereo unspecified)	1	-15	-4	1	2294
CNS(=O)(=O)c1ccc(OC)c(-c2nnc3c4ccccc4c(C)nn23)c1	0	-3	-3	3	2635
O=C(CN1C(=O)/C(=C\c2ccccc2Cl)Oc2ccccc21)NCc1cccnc1	0	-12	0	1	2587
Cc1cccc(OCc2nnc(SCC(=O)NC3CCCC3)n2C)c1	0	3	-2	4	3674
COCCCn1c(C(C)C)nc2oc3cc(OC)ccc3c(=O)c2c1=O	-1	4	1	0	20914*
COc1ccc(C(=O)CSc2nnc(Cn3cnc4ccccc43)o2)cc1	0	-1	-4	-4	8366
O=C(NC1CCCCC1)N(CCN1CCOCC1)Cc1cc2cc3c(cc2[nH]c1=O)OCCO3	1	-1	-1	0	19967*
O=C(Nc1cc(C(F)(F)F)cc(C(F)(F)F)c1)[C@H]1O[C@@H](n2ccc(=O)[nH]c2=O)[C@H](O)[C@@H]1O	0	.	-12	8	5675
Cc1ccc(C(=O)Nc2cccc(C(=O)N3CCN(C)CC3)c2)cc1	0	-20	1	5	8113
CNC(C)C(=O)NC(C(=O)NC(C)C(=O)Nc1cccc2ccccc12)C(C)C (stereo unspecified)	0	.	-8	-3	3620
CCN1C(=O)/C(=C2\SC(=S)N(c3c(C)n(C)n(-c4ccccc4)c3=O)C2=O)c2ccccc21	?	7	8	-12	20899*
SMILES	BoNT-A LC inh2	BJeLR viability	BoNT-F LC inh	Anthrax LF prot	Autofluor counter
CCSc1nnc(-c2ccc(S(=O)(=O)N3CCOCC3)cc2)n1CC1CCCO1 (stereo unspecified)	0	-3	3	-8	15596
COCc1cccc(-c2csc(C(C)(O)c3cccc(F)c3)n2)c1 (stereo unspecified)	0	.	1	-4	3691
CCn1cc(C(=O)NCc2ccc3c(c2)OCO3)c(=O)c2cc(S(=O)(=O)N3CCOCC3)ccc21	?	7	-10	0	21213*
COc1ccc(Nc2nc(N)nc(CCl)n2)cc1	6	47	4	10	3676
O=Cc1ccc(Oc2cnccn2)cc1	1	1	-3	-2	2115
CC1(C(=O)NCc2ccccc2)CCC(=O)N1C1CCN(Cc2ccccc2)CC1 (stereo unspecified)	-1	.	2	1	5316
Cc1ccc(N=Cc2ccc[nH]2)c(O)c1	?	2	-4	-9	21732*
Clc1ccc(-c2nnsc2SCc2ccccc2)cc1	-2	3	-7	-2	22947*
C=CCn1nc(C(=O)N2CCOCC2)cc1-c1sc(NC(=O)c2ccccc2)nc1C	0	.	-4	-4	3412
NCC1C2CCC(O2)C1CO (stereo unspecified)	0	.	-1	2	3780
C[C@@H]1CN([C@@H](C)CO)C(=O)CCCn2nncc2CO[C@H]1CN(C)S(=O)(=O)c1ccccc1F	0	.	-3	-3	3811
Cn1c(=O)[nH]c(=O)c2c1nc(CN1CCN(c3cccc(Cl)c3)CC1)n2CCN1CCOCC1	?	-1	8	3	20987*
Cc1c(NC(=O)c2ccc(C(=O)Nc3c(C)n(C)n(-c4ccccc4)c3=O)cc2)c(=O)n(-c2ccccc2)n1C	.	-7	.	.	.
O=C(Nc1ccc(S(=O)(=O)N2CCCC2)cc1)C1CCN(S(=O)(=O)c2ccc(F)cc2)CC1	0	3	-2	1	6187
CCCCNC(=O)c1c(N)n(CCCOC)c2nc3ccccc3nc12	3	5	-4	6	21009*
COc1ccc(S(=O)(=O)N2CCOCC2)cc1NC(=O)CCNC(=O)c1ccc(Br)cc1	0	108*	1	-1	?
Cc1cc(C)n2c(SCc3ccc(C#N)cc3)nnc2n1	1	-4	3	-2	22207*
Cc1ccc2cc(CN(CC3CCCO3)C(=O)C(C)C)c(=O)[nH]c2c1 (stereo unspecified)	-1	-2	-3	-1	23042*
COc1ccccc1C1C(C(N)=O)=C(C)Nc2ncnn21 (stereo unspecified)	1	-1	-1	-1	16247*
O=C(CN1CCOCC1)Nc1ccccc1Cl	-1	2	1	5	6200
O=C(OCc1ccccc1Cl)c1ccccc1C(=O)c1ccccc1	1	14	0	-4	22408*
Cc1ccc2cc(C=O)c(N(C)C)nc2c1	3	2	-5	2	6983
COc1cc(/C=N/n2nnnc2N)ccc1O	-3	7	-9	-5	23466*
COc1ccccc1-c1noc2c1C(=O)N(Cc1cn(-c3ccccc3OC)nn1)CC2	-1	.	2	-5	5900
O=C(CSc1nnnn1-c1ccc(Cl)cc1)N1CCc2ccccc2C1	1	6	3	2	21981*
Clc1cccc(-c2nc(NCc3cccnc3)c3ccccc3n2)c1	14	-2	14	-14	17205*
COC(=O)c1ccc(Cl)c(NC(C)=O)c1	?	2	-5	1	21958*
